# PubChem BioAssay (NCATS)
# Results filed as inconclusive are left out. Calls of active or inactive are those of the source. Calls follow the shape of the dose curve; as a rule, active = well fitted curve in the direction sought with a large enough effect in the signal ratio, with a control signal flat (not every such curve was filed as active); inconclusive = small, poorly fitted or top-dose-only effect, or effect the other way, or a change in a side signal; inactive = no such curve, though single readings can be large or run the other way; the % refers to the signal ratio.
# Biological target: Peroxisome proliferator-activated receptor gamma (Homo sapiens) (UniProt P37231)
# Assay: qHTS assay for small molecule agonists of peroxisome proliferator-activated receptor gamma signaling (AID 588536)
# Conditions: HEK293 PPARg-UAS-bla, beta-lactamase ratio, 16 h, percent of rosiglitazone response, DMSO as zero; series mostly up to 76.7 µM
# Source text: NIH Chemical Genomics Center [NCGC] U.S. Environmental Protection Agency [EPA] National Institutes of Environmental Health Sciences [NIEHS] National Toxicology Program [NTP] NCGC Assay Overview The Peroxisome proliferator-activated receptors (PPARs) are lipid-activated transcription factors of the nuclear receptor superfamily with three distinct subtypes namely PPAR alpha, PPAR delta (also called PPAR beta) and PPAR gamma. All these subtypes heterodimerizes with Retinoid X receptor (RXR) and these heterodimers regulate transcription of various genes. PPAR-gamma (glitazone receptor) agonists have been used in the treatment of type 2 diabetes and dyslipidaemia. It is involved in the regulation of glucose and lipid metabolism. PPAR-gamma activates certain genes like Paraoxonase 1 which is responsible for hydrolyzing organophosphates. PPAR-gamma agonists may also be therapeutically important in the treatment of coronary artery disease, obesity and cancer and atherosclerosis.
# NCGC Assay Protocol Summary Using a beta-lactamase reporter-gene under control of Peroxisome Proliferator-Activated-gamma (PPAR-gamma) response element, a cell-based assay [GeneBLAzer PPAR-gamma-UAS-bla assay developed by Invitrogen] was used to measure PPAR-gamma ligands signaling. GeneBLAzer PPAR-gamma-UAS-bla-HEK293 cells were used with assay medium containing 1% charcoal/dextran treated FBS. The assay was performed in clear bottom black Greiner 1536-well plates. Rosiglitazone was used in the screen as the positive control. Library compounds were measured for their ability to stimulate the reporter gene activity. Compounds were screened in a titration series in 1536-well format. The fluorescence intensity (405 nm excitation, 460/530 nm emission) was measured using an EnVision plate reader. Data was normalized relative to Rosiglitazone control (2 uM, 100%), and DMSO only wells (basal, 0%). Concentration-response titration points for each compound were fitted to the Hill equation yielding concentrations of half-maximal stimulation (EC50) and maximal response (efficacy) values. qHTS protocol for PPAR-gamma beta-lactamase assay in agonist mode [Step] [Parameter] [Value] [Description] 1. Reagent; 6 uL; 3000 cells/well 2. Incubation; 37 C for 6 - 6.5 hrs 3. Compounds; 23 nL; 0.59 nM to 92 uM 4. Controls (Rosiglitazone); 23 nL, - One column with dose response, start 19 uM, 1:3 dilutions in duplicates - Final concentrations of 2 uM and 0.5 uM in two columns 5. Incubation; 37 C for 16 hrs 6. Detection reagent; 1 uL of CCF4-dye 7. Incubation; RT for 2 hrs 8. Detection; Fluorescence; Envision plate reader
# Chain of Peroxisome proliferator-activated receptor gamma (Homo sapiens) (P37231 whole entry, looked up): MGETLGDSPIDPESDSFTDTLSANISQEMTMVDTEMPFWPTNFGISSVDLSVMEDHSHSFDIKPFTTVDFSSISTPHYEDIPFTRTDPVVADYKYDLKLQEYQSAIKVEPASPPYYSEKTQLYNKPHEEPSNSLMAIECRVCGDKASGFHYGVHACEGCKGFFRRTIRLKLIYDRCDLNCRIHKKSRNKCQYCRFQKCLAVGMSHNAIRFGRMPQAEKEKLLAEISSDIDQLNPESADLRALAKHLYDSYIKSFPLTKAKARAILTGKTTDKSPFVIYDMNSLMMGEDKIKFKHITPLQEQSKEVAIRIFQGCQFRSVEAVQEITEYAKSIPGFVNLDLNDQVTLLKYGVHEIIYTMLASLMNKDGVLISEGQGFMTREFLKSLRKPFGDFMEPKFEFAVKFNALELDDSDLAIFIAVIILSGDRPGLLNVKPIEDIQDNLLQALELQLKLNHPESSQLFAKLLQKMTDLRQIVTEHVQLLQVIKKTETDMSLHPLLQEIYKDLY
row,Compound,outcome
1,NCCNc1cccc2ccccc12,inactive
2,CC1(C)OC[C@@H]2O[C@@]3(C(=O)O)OC(C)(C)O[C@H]3[C@@H]2O1,inactive
3,CCCN(CCC)S(=O)(=O)c1ccc(C(=O)O)cc1,inactive
4,CCCCCCCCCCCCCCCC(=O)O,inactive
5,CCCCOC(=O)CC(CC(=O)OCCCC)(OC(C)=O)C(=O)OCCCC,inactive
6,CN(C)C(=O)Nc1ccc(Cl)c(Cl)c1,inactive
7,NC(=O)c1ccccc1O,inactive
8,CCCCCCCCOc1ccc(C(=O)c2ccccc2)c(O)c1,inactive
9,C/C=C/c1ccc(O)c(OC)c1,inactive
10,COc1ccc(C(=O)c2ccccc2)c(O)c1,inactive
11,C#C[C@]1(O)CC[C@H]2[C@@H]3CCC4=Cc5oncc5C[C@]4(C)[C@H]3CC[C@@]21C,inactive
12,CCOc1ccc(NC(C)=O)cc1,inactive
13,CCCCCCCCCCCCCC(=O)OC(C)C,inactive
14,CCCCC(CC)COC(=O)c1ccc(N(C)C)cc1 (configuration not stated),inactive
15,O=C(O)c1ccc(S(=O)(=O)N(Cl)Cl)cc1,inactive
16,CCCCCCCCCCCCCCCCO,inactive
17,CCOc1ccccc1C(N)=O,inactive
